Compound activity (PubChem)
RORgamma inh: qHTS for inhibitors of ROR gamma transcriptional activity; Drosophila S2 Gal4-RORgamma UAS-luciferase reporter, 20 h; Potency, µM (top dose mostly 53.6 µM), without a hit: at the top dose activity change, negative = inhibition, usual class: inhibitors; Nuclear receptor ROR-gamma (Mus musculus), P51450; 5.4% of 310,000 active; AID 2551, 2010; note: potency is the fitted concentration of half-maximal effect; nearly all actives have a fitted effect of over 60% in size
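Compounds are pin-transferred onto Drosophila Schneider cells expressing a copper-inducible Gal4–ROR gamma transactivation domain fusion. After 1 hr, copper sulfate is added to 700 uM final; luciferase is read 20 hr later.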
ELG1 DNA repair: qHTS screen for small molecules that inhibit ELG1-dependent DNA repair in human embryonic kidney (HEK293T) cells expressing luciferase-tagged ELG1. HEK293T ELG1-luciferase reporter, luminescence, 16 h; DNA damage induced by 5-fluorouridine. Potency, µM (titrated, usually from 46.1 µM), inactives show top-dose activity change, negative = inhibition, most hits filed as inhibitors. 2.3% of 330,000 active; note: potency is the fitted concentration of half-maximal effect; nearly all actives have a fitted effect of over 55% in size
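Overnight (16 hr) co-exposure of 2,000 cells/well to 5-fluorouridine and compound at 37 °C preceded detection. Luciferase was quantified via ONE-Glo luminescence; loss of signal denotes inhibition.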
TSHR antag: Antagonists of the Thyroid Stimulating Hormone Receptor: HTS campaign; Thyrotropin receptor (Homo sapiens), P16473; activity change, negative = inhibition, % at 11.5 µM; AID 504810, 2011; 0.2% of 330,000 active; TSHR-expressing cells, TSH-stimulated cAMP HTRF, 2 h; hits give low values;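 active = activity change below a set negative limit, meaning inhibition stronger than a set level, cut at about -70% in these data; inconclusive = activity change between two set negative limits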
Target sequence (P16473 whole entry, looked up): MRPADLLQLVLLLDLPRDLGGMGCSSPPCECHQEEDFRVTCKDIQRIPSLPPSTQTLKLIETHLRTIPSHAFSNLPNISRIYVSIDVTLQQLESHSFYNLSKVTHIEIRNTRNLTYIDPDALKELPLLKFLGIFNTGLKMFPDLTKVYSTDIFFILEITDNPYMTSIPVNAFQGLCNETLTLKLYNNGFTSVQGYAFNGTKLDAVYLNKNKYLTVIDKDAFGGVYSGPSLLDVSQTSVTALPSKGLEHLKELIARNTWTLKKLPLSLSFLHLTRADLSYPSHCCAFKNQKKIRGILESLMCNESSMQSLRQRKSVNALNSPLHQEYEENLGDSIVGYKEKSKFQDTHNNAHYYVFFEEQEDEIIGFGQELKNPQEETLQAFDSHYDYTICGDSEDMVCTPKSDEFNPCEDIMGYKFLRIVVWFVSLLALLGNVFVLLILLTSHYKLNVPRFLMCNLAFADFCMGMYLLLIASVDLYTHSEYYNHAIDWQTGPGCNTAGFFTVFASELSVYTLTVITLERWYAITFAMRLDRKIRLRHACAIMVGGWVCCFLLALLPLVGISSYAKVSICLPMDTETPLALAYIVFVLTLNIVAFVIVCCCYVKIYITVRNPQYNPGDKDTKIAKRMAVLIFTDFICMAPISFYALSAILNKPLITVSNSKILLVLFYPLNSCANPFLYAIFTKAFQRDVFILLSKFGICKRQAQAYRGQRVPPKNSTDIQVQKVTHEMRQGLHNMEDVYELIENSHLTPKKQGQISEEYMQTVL
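TSHR-expressing cells were treated with compounds, then stimulated with TSH at EC80 (4nM final) for 2 hours at 37 deg C. Cellular cAMP was measured by HTRF competition between lysate cAMP and cAMP-d2 for a cryptate-labelled anti-cAMP antibody.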
Gal4-VP16 FLuc: VP16 counterscreen qHTS for inhibitors of ROR gamma transcriptional activity; 3.5% of 310,000 active; Potency, µM (series often up to 53.6 µM), for inactives: at the top dose activity, negative = inhibition, hits mostly inhibitors; Drosophila S2 Gal4-VP16 UAS-luciferase, luminescence, 20 h;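 note: Gal4-VP16 expression switched on by copper sulfate through the metallothionein promoter; potency is the fitted concentration of half-maximal effect; nearly all actives have a fitted effect of over 50% in size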
B2AR arrestin: qHTS assay of beta-arrestin-biased ligands of beta2-adrenergic receptor. Beta-2 adrenergic receptor (Homo sapiens), P07550. beta-arrestin recruitment to beta2AR, cell-based reporter. Potency, µM (series often up to 46.1 µM), inactives show at the highest dose activation, hits mostly activators. 0.02% of 330,000 active;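 note: potency is the fitted concentration of half-maximal effect; 0% = DMSO controls and full agonism = EC100 isoproterenol or metaproterenol; nearly all actives have a fitted effect of over 65% in size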
Active calls of the source: *; ? = inconclusive; . = no result given; ! = not confirmed by another sample; [ ] = remark or other dose. Rows were chosen to be rich in hits. Some 7.5% of all compounds tested hit in one or more screens of this group. Unless noted, calls come from the whole dose curve; as a rule, active = well fitted curve in the direction sought with a large enough effect; inconclusive = small, poorly fitted or top-dose-only effect, or another doubt; inactive = no such curve, though single readings can be large; an effect the other way counts as inactive or inconclusive. Unless noted, % is set by controls: 0 for no effect and ±100 for the full control effect.

SMILES	RORgamma inh	ELG1 DNA repair	TSHR antag	Gal4-VP16 FLuc	B2AR arrestin
Cn1c(SCC(=O)NCc2ccc(F)cc2)nc2ccccc21	-26%	-3%	0	2%	-1%
CC1CN(c2ncc(/C=N/NC(=O)c3ccccc3O)s2)CC(C)O1 (centres undefined)	0.35µM*	?	-8	1.3µM*	0%
CCOc1ccc(Nc2nc(N)nc(CSC(=S)N3CCN(c4ccccc4)CC3)n2)cc1	-17%	10µM*	-4	10%	0%
COc1ccc(NC(=O)c2oc3ccccc3c2NC(=O)c2ccco2)cc1	62%	10µM*	-26	7%	0%
CCOC(=O)c1ccc2c(c1)[nH]c(=S)n2CC	8.9µM*	?	4	?	0%
Cc1cccc(C(=O)NNC(=O)C2CCN(C(=O)OC(C)(C)C)CC2)c1	-1%	1%	-6	0%	0%
Cc1c(NC(=O)c2cc(-c3ccccc3)nc3ccccc23)c(=O)n(-c2ccccc2)n1C	.	5.8µM*	-4	.	1%
CCOC(=O)C1=C(C)N(C)C(=S)NC1c1ccccc1 (centres undefined)	6.3µM*	-3%	4	8.9µM*	0%
CC(C)NC(=O)N1CC2(CCN(S(=O)(=O)c3ccccc3)CC2)C1	-14%	.	.	-5%	.
COc1cc(Cl)c(C)cc1NCC(=O)Nc1cccc(S(=O)(=O)N2CCCC2)c1	.	?	12	.	-1%
Cc1ccccc1NC(=S)NCc1ccc2c(c1)OCO2	2.5µM*	3%	-5	10µM*	0%
CCC(=O)Nc1nnc(-c2ccc(OC)cc2)o1	?	?	-3	11µM*	0%
NC1=NCCCC1	-5%	.	.	3%	.
CCC(C(=O)Nc1nc(C)c(C)s1)c1ccccc1 (centres undefined)	?	-18%	-17	?	0%
O=C(NCCN1C(=O)S/C(=C\c2ccc(Cl)c(Cl)c2)C1=O)C1COc2ccccc2O1 (centres undefined)	16%	-12%	-22	3%	0%
COc1ccccc1-n1c(=O)c2c3c(sc2n2c(=S)[nH]nc12)CCC3	13µM*	10%	-21	-30%	-1%
S=C(NC1CCCCC1)N1CCOCCOCCN(C(=S)NC2CCCCC2)CCOCCOCC1	-11%	18µM*	-6	?	-1%
Cc1[nH]c(C)c(S(=O)(=O)N(Cc2ccccc2)C(C)C)c1C(=O)N1CCCC1	-8%	16%	-6	-3%	-1%
O=C(NNC(=O)c1ccccc1[N+](=O)[O-])c1ccccc1[N+](=O)[O-]	3%	-5%	-5	17%	4%
S=C(NCc1cccs1)Nc1cccc(Cl)c1	20µM*	-7%	-5	?	0%
CN1/C(=C\C(=O)COC(=O)CNC(=O)c2ccccc2F)C(C)(C)c2ccccc21	30%	3%	-9	-29%	-1%
Cc1nn(CCC(=O)NNC(=S)Nc2ccc(F)cc2)c(C)c1Br	0.89µM*	1%	-1	?	0%
CS(=O)(=O)c1ccccc1-c1nnc(NC(=O)c2ccco2)o1	.	8%	14	.	2%
COc1ccc(-c2cc(CCCC(=O)NCCc3cc(OC)ccc3OC)no2)cc1	30%	?	-46	-14%	0%
Nc1ccc2cc3ccc(N)cc3nc2c1	-41%[10 µM]	.	.	?	.
SMILES	RORgamma inh	ELG1 DNA repair	TSHR antag	Gal4-VP16 FLuc	B2AR arrestin
COc1ccc(Cn2c(N)c(C#N)c3nc4ccccc4nc32)cc1OC	-13%	-7%	-15	-20%	0%
CC(/C=C/c1ccccc1)=N\NC(=O)c1ccc2c(c1)OCCO2	13µM*	3%	15	?	0%
C[C@@H]1CN([C@H](C)CO)C(=O)Cc2cc(NC(=O)Nc3ccccc3)ccc2O[C@@H]1CN(C)Cc1ccc2c(c1)OCO2	.	16µM*	5	.	-1%
CCCn1c(CNC(=O)c2ccccc2)nc2ccccc21	10µM*	-7%	7	-2%	0%
CNC(=O)[C@]1(C(F)(F)F)C[C@H](CCC2CCCCC2)CCCO1	7%	.	.	-19%	.
Cn1c(=O)c2c(nc(Oc3cccc(O)c3)n2C)n(C)c1=O	7%	-18%	-8	-1%	-1%
COc1ccc(NC(=S)NC(=O)Cc2ccccc2)cc1	8.9µM*	?	-6	7.1µM*	0%
CC(/C=C/c1cccc([N+](=O)[O-])c1)=N/NC(=O)c1cccnc1	3.2µM*	-17%	-1	5µM*	-1%
COc1cccc(NC(=O)CSc2ccc3nnc(CCNC(=O)c4ccccc4)n3n2)c1	31%	1%	0	-7%	0%
O=c1cc(N2CCNCC2)oc2c(-c3ccccc3)cccc12	-6%	.	.	-14%	.
Cn1ncc(Cl)c(Oc2ccc(C(C)(C)C)cc2)c1=O	-16%	21%	2	35µM*	-1%
COc1ccccc1NC(=S)N(Cc1ccco1)Cc1cc2cccc(C)c2[nH]c1=O	18%	16µM*	0	-8%	-1%
CCC(=O)NC(c1cc(Cl)c2cccnc2c1O)C1CC1 (centres undefined)	.	?	-19	.	?
CC[C@H](C)[C@H](NC(=O)[C@H](Cc1ccccc1)NC(=O)[C@H](CCC(=O)O)NC(=O)[C@H](CCCCN)NC(=O)[C@H](C)NC(=O)[C@H](C)NC(=O)[C@H](CCC(N)=O)NC(=O)CNC(=O)[C@H](CCC(=O)O)NC(=O)[C@H](CC(C)C)NC(=O)[C@H](Cc1ccc(O)cc1)NC(=O)[C@H](CO)NC(=O)[C@H](CO)NC(=O)[C@@H](NC(=O)[C@H](CC(=O)O)NC(=O)[C@H](CO)NC(=O)[C@@H](NC(=O)[C@H](Cc1ccccc1)NC(=O)[C@@H](NC(=O)CNC(=O)[C@H](CCC(=O)O)NC(=O)[C@H](C)NC(=O)[C@@H](N)Cc1cnc[nH]1)[C@@H](C)O)[C@@H](C)O)C(C)C)C(=O)N[C@@H](C)C(=O)N[C@@H](Cc1c[nH]c2ccccc12)C(=O)N[C@@H](CC(C)C)C(=O)N[C@H](C(=O)N[C@@H](CCCCN)C(N)=O)C(C)C	2%	.	.	-7%	.
O=S(=O)(NCC(c1cccnc1)N1CCN(Cc2ccccc2)CC1)c1cc(F)ccc1F (centres undefined)	0%	3%	0	1%	0%
CCOc1ccccc1NC(=O)COC(=O)C(Cc1ccccc1)NC(=O)c1ccco1 (centres undefined)	.	5%	0	.	0%
N#Cc1ccccc1/C=N/Nc1nc(-c2ccccc2)c2cc(Br)ccc2n1	11µM*	?	17	-25%	0%
COc1ccc(-c2cc(C(=O)N3CCN(c4ccccn4)CC3)c3ccccc3n2)cc1	24%	?	-3	-17%	0%
COc1cc(/C=N/O)cc(Br)c1OCc1ccc(Cl)cc1	5.6µM*	-6%	-10	?	0%
